Experimental data published in publication PMC7819943, “Rice protein-binding microarrays: a tool to detect cis-acting elements near promoter regions in rice”.
In all, about 39,000 sequences were measured (“fluorescence intensity (a.u.)”: median about 4,300, highest 2% from about 39,000 on). The entries come from a sample that favours the highest values as a whole.

Target: T1, OsSMF1 (Oryza sativa, UniProt Q6ZLB0 1-436)
T1 sequence: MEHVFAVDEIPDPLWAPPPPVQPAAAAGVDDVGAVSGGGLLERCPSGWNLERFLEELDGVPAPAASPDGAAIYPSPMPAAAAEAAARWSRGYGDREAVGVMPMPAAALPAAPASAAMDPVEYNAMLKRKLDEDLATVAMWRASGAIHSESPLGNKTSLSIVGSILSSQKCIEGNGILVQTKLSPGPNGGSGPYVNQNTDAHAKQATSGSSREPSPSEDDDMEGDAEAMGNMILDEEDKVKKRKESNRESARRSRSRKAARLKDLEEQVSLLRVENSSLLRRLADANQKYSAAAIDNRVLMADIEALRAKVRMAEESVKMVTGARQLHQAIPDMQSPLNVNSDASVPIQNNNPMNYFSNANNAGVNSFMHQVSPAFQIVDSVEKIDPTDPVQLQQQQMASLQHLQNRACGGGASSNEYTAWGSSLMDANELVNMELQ
Experiment: protein-binding microarray (RPBM); PBS, 2% BSA, 51.3 ng/ul salmon testes DNA, 50 uM zinc acetate, 200 nM TF, 25 C, 1 h; high values mean tight binding
Settings: protein: recombinant; tags: N-terminal polyhistidine and DsRed monomer fusion (pET32a); chain copies: 2; label: CyDye5-dUTP incorporated in the synthesized complementary strand; 3' TTTTT single-stranded linker to array surface; dsDNA, one strand shown
Method in brief: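 For the binding signal, per-feature fluorescence intensity was read in arbitrary units on an Axon 4000B scanner. Before scanning, a 2% BSA-blocked custom Agilent array made double-stranded with Cy5-dUTP was washed after 1 h at 25 °C with 200 nM protein and 50 µM zinc acetate. The proteins were Ni–NTA-purified transcription factors with N-terminal polyhistidine and DsRed fusions, expressed in E. coli BL21-CodonPlus.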

Row | Sequence | binding signal
1 | AGGGGCCACACCGACCCTCCACGTCATCGTCCACGTCACCCGGAGTCACCTAGTGCAG | 40900 fluorescence intensity (a.u.)
2 | TTCTTCCCTTCACATAGGAATTGGATGATGTGGAGACTTTCGGAGTCACCTAGTGCAG | 7630 fluorescence intensity (a.u.)
3 | CCAAACTAATTAAGACAGCCAACTCACCTCCATCATATAACGGAGTCACCTAGTGCAG | 65500 fluorescence intensity (a.u.)
4 | TCCCTCTGACATGGTTCATTGATAGGTGGACTCTCTATTCCGGAGTCACCTAGTGCAG | 3240 fluorescence intensity (a.u.)
5 | ACAGTACTTGGCTGTAGCGGGCATCTTGTCCTGGCATGTGCGGAGTCACCTAGTGCAG | 3600 fluorescence intensity (a.u.)
6 | GAAATCTGAACAACCAAGTTACTACTGTACTTATGTTAGTCGGAGTCACCTAGTGCAG | 20700 fluorescence intensity (a.u.)
7 | CCATCTCCGACGAATGATGCTTTGACACTTAATGCTGCGTCGGAGTCACCTAGTGCAG | 3350 fluorescence intensity (a.u.)
8 | AAAACGACCGGTTTTGACGTAAATCCACAAGGCGTTATGACGGAGTCACCTAGTGCAG | 58400 fluorescence intensity (a.u.)
9 | ACTATAATTCATGGGATTATGTGCCAGCAGTCATAATATCCGGAGTCACCTAGTGCAG | 3180 fluorescence intensity (a.u.)
10 | GATTGATGAGGCCGCAAAGCCTGGCTGCCTGCCTGCTTCTCGGAGTCACCTAGTGCAG | 54300 fluorescence intensity (a.u.)
11 | AAATTCGTTCTACAACTAAACAGGTTGCTTCAGAGTGCAACGGAGTCACCTAGTGCAG | 30800 fluorescence intensity (a.u.)
12 | CCGGGAAATTCTTGTGTTGTTGTGTTGGTCTTGAGCAATTCGGAGTCACCTAGTGCAG | 3630 fluorescence intensity (a.u.)
13 | GTAGCTGTTAAGTTCCATCTCGTCAGCAGCTGCCTGCAGACGGAGTCACCTAGTGCAG | 3210 fluorescence intensity (a.u.)
14 | GACGCATGCACGCCGCCACGTCGCGCGCCATGGCCACCCCCGGAGTCACCTAGTGCAG | 9700 fluorescence intensity (a.u.)
15 | TCACCAGCGTCCGGTCAGCCATGGCGCTGAGTGGCCTCTTCGGAGTCACCTAGTGCAG | 21000 fluorescence intensity (a.u.)
16 | GCTTTGGAACTCCTTTAGATTATAATCCAACTCAATTCAACGGAGTCACCTAGTGCAG | 4590 fluorescence intensity (a.u.)
17 | AGCTAGCTAGCTAACTAGTAAGGAGGTACACGTAGGTAGCCGGAGTCACCTAGTGCAG | 6960 fluorescence intensity (a.u.)
18 | ATTAGTATTCCCTCCCATCATTAATATATGACGTTAGTGTCGGAGTCACCTAGTGCAG | 4550 fluorescence intensity (a.u.)
19 | CAATCCGTTGATCGGGGTCGTAGTCCATCGACAGAAATTACGGAGTCACCTAGTGCAG | 41800 fluorescence intensity (a.u.)
20 | GCTGCTCTCTTTCCTCTCTTCTCTCTCTGTTTTCTCTCCTCGGAGTCACCTAGTGCAG | 18500 fluorescence intensity (a.u.)
21 | CTCATCTCAAGCTTTTCTCTCTCTCTCTCTCTTTGCACTACGGAGTCACCTAGTGCAG | 4680 fluorescence intensity (a.u.)
22 | GCACATGACTGTGCAAACGCTGTTCCTGATCTGAGTAAGACGGAGTCACCTAGTGCAG | 4170 fluorescence intensity (a.u.)
23 | GAATACCAAGAACGACGTCATACAAGACTGACGTGCGGTCCGGAGTCACCTAGTGCAG | 5690 fluorescence intensity (a.u.)
24 | GGCGAAGAATGCAGACATGACACGGACCCATCGACGCGGGCGGAGTCACCTAGTGCAG | 3340 fluorescence intensity (a.u.)
25 | GTTTCTTATTTTATGAATGGTATGAGTAAGAATATGTTTGCGGAGTCACCTAGTGCAG | 3690 fluorescence intensity (a.u.)
26 | TTAGCTTCACAGTTCACTGTAGCGTCTAGAAGAGGAACAGCGGAGTCACCTAGTGCAG | 63300 fluorescence intensity (a.u.)
27 | AATTTACAAGGTAAAATTTTATACCACCTTATATACTTTGCGGAGTCACCTAGTGCAG | 4160 fluorescence intensity (a.u.)

Row | Sequence | binding signal
28 | CTGCACGTTACTCACGTGGCATCTCCAACTCTACCGCCAACGGAGTCACCTAGTGCAG | 7570 fluorescence intensity (a.u.)
29 | GATGTTACGCGTGTAATGGTGTGTGCGTGTATATACTTTGCGGAGTCACCTAGTGCAG | 7330 fluorescence intensity (a.u.)
30 | CACGATCCATCATATCGCTTGAGCTAGCCACAACACACAACGGAGTCACCTAGTGCAG | 22100 fluorescence intensity (a.u.)
31 | GCGGAGCCGACGCGGCGGCGATGCTCGGCCGCGTGGCGGTCGGAGTCACCTAGTGCAG | 3840 fluorescence intensity (a.u.)
32 | GGCTTCGCCGACGGTGGCTCGGGCGACGGCGATGCTGGGGCGGAGTCACCTAGTGCAG | 58600 fluorescence intensity (a.u.)
33 | GCCAGCTGCCACGTGGGACAAAATCGGGGTCAAAACCACCCGGAGTCACCTAGTGCAG | 12700 fluorescence intensity (a.u.)
34 | CATATGCCATCTAATCATCCTTGTCTGATGTCATTTATTCCGGAGTCACCTAGTGCAG | 5870 fluorescence intensity (a.u.)
35 | TTAGTTTTATATAAAATGTGTCACATGATAATAGTAGTACCGGAGTCACCTAGTGCAG | 3870 fluorescence intensity (a.u.)
36 | CGACTCAAAGATAAATGATATGTCATCGGCACCTAGCCGACGGAGTCACCTAGTGCAG | 4200 fluorescence intensity (a.u.)
37 | TTGTTCCTTGCTAATATATTGACGTGTAATTCTTTTATGCCGGAGTCACCTAGTGCAG | 9690 fluorescence intensity (a.u.)
38 | ATATGTGGGTCTCATGCTGACTCATCCGCCACGTCAGATACGGAGTCACCTAGTGCAG | 42600 fluorescence intensity (a.u.)
39 | TCCTTCTATATGTTTGCACTTACGTGGGCCGTATTTATGCCGGAGTCACCTAGTGCAG | 9040 fluorescence intensity (a.u.)
40 | GCCATTGATGACAAAGACAACCTGGAAGATTACTGTTGCACGGAGTCACCTAGTGCAG | 64300 fluorescence intensity (a.u.)
41 | CCCCTTCATGCCAGCACGCTCCCCACATCCACCCACCACCCGGAGTCACCTAGTGCAG | 3320 fluorescence intensity (a.u.)
42 | ATTCTTGCTACCTATAATTGCAACATGACAGAGTGTTAAGCGGAGTCACCTAGTGCAG | 3480 fluorescence intensity (a.u.)
43 | TCCAGTTGTGCGTGGAGATGTTGGTGAAGAGCTTCCGCTGCGGAGTCACCTAGTGCAG | 4270 fluorescence intensity (a.u.)
44 | TAAAATTTAAATTTTGGCTAATAAGTATAAGCATAACTGTCGGAGTCACCTAGTGCAG | 34300 fluorescence intensity (a.u.)
45 | TATTCTGATTGGAACTTATGAGTCTTGAATTCTTGATTCTCGGAGTCACCTAGTGCAG | 29700 fluorescence intensity (a.u.)
46 | CTATGACGGGTCGAAAACGGAACCCGTCAAAGATGAGTTACGGAGTCACCTAGTGCAG | 18300 fluorescence intensity (a.u.)
47 | TAAACATATATGCATGGATGATGTCATGGAAACATGGATTCGGAGTCACCTAGTGCAG | 4690 fluorescence intensity (a.u.)
48 | TCCTTCTTCTTCTCCTTCCTCACTGCAACACTCTTCGGGGCGGAGTCACCTAGTGCAG | 38900 fluorescence intensity (a.u.)
49 | GCGCCACGTAGACGCCACGTCAGCCAAAACCGCCCTCCATCGGAGTCACCTAGTGCAG | 52000 fluorescence intensity (a.u.)
50 | AAAGGAAAGGCGCGTCACGGCGTCAGACGAGACGACGACGCGGAGTCACCTAGTGCAG | 3340 fluorescence intensity (a.u.)
51 | CATCCCTGGTGCTCTTGGTCTCTTGGCAGCTGTGGAAGGACGGAGTCACCTAGTGCAG | 43000 fluorescence intensity (a.u.)
52 | GCCAACGAGGTCGCGTTCGACAAGGTGAAGGACGCCGGCGCGGAGTCACCTAGTGCAG | 39600 fluorescence intensity (a.u.)
53 | CCGACGAGGACGAGGCGGCGTGGTCGAAGCCGGCGGTCGGCGGAGTCACCTAGTGCAG | 42500 fluorescence intensity (a.u.)
54 | TCGACCCACCGTCTGCCACGTCAGCTTGCCGCCCACCAATCGGAGTCACCTAGTGCAG | 28900 fluorescence intensity (a.u.)
